For one assay, the target named is Activated CDC42 kinase 1 (Homo sapiens) (UniProt Q07912). The settings on record: at 0.1 µM.
Activated CDC42 kinase 1 (Homo sapiens), sequence (Q07912 whole entry, looked up): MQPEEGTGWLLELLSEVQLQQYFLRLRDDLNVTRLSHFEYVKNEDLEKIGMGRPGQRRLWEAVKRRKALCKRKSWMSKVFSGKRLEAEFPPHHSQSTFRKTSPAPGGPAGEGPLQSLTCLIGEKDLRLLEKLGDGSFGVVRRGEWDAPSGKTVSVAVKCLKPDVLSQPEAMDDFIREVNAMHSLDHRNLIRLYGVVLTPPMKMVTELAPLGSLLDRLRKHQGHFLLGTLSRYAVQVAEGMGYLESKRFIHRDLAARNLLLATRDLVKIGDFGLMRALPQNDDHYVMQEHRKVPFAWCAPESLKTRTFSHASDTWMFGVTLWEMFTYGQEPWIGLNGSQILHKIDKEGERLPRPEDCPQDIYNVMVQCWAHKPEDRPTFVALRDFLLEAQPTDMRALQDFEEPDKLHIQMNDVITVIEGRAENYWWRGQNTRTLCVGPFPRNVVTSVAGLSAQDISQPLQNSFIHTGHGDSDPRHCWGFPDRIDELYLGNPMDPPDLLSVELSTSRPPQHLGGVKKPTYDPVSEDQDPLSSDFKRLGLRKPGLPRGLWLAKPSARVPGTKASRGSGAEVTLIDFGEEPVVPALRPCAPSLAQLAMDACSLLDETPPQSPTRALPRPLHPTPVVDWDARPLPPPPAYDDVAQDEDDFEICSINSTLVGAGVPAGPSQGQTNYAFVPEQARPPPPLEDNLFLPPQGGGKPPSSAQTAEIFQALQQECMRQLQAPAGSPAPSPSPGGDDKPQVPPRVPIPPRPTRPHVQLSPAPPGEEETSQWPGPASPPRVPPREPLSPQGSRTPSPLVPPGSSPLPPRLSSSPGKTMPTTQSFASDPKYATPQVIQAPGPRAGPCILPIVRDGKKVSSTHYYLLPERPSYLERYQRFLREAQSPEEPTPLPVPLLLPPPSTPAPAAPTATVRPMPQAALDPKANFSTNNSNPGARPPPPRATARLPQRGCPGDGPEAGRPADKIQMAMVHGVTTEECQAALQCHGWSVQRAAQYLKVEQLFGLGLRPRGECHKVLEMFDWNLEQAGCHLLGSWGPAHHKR
Take `COc1cc2ncnc(Nc3ccc4c(cnn4Cc4ccccc4)c3)c2cc1OC`: the inhibition (as a rule, the relative decrease from the control value, in per cent) is 0.51%.
Regarding `COc1cc(Nc2nccc(-c3cnn4ncccc34)n2)cc(OC)c1`, the inhibition came to 3.06%.
The same measure, in the same setting: next, `ON=C1CCc2cc(-c3nc(C4CCNCC4)[nH]c3-c3ccncc3)ccc21`: -0.93%; `COc1cc2ncnc(Nc3ccc(C)c(O)c3)c2cc1OC`: 1.4%.
For `O=S(=O)(CCOCc1ccc(-c2ccc3ncnc(Nc4ccc(OCc5cccc(F)c5)c(Cl)c4)c3c2)o1)c1ccccc1`, the inhibition was -0.03%.
Still for that read-out and setting: next, `FC(F)(F)c1ccc(-c2nn3ncccc3c2-c2ccnc(Nc3ccc4c(c3)OCCO4)n2)cc1`: 6.74%; `O=C(Nc1ccc(Oc2ccc3[nH]c(NC(=O)c4ccco4)nc3c2)cc1)Nc1cc(C(F)(F)F)ccc1F`: 0.17%.
The same measure, in the same setting: the value for `NC(=O)c1sc(-n2cnc3ccccc32)cc1OCc1ccccc1Br` was 0.68%.
The same measure, in the same setting: the value for `CCCN1CCCC(c2ccc(Nc3nc(Nc4cc(F)ccc4C(N)=O)c4cc[nH]c4n3)c(OC)c2)C1` (stereo not given) was 5.79%.
On to `COc1ccc2ncnc(Nc3ccc(OCc4ccccc4)cc3)c2c1`, for which the inhibition came to 0.68%.
Consider `CCn1c(-c2nonc2N)nc2c(C#CC(C)(C)O)nc(OCCNC)cc21`, for which the inhibition stood at 0.83%.
The same measure, in the same setting: the value for `NS(=O)(=O)c1ccc(-c2cc3ccncc3cc2OCc2ccccc2)cc1` was 0.6%; that for `COC(=O)c1ccc2c(c1)C(=Cc1cc(Br)c(O)c(Br)c1)C(=O)N2` was 0.88%; that for `Nc1nccc(C#Cc2cncnc2Nc2ccc(OCc3cccc(F)c3)c(Cl)c2)n1` was 1.73%.
Same read-out and setting: the value for `Cc1ccc2c(-c3ccnc(Nc4ccc5c(c4)OCCO5)n3)c(-c3ccc(C(F)(F)F)cc3)nn2n1` was -0.07%; that for `Nc1nccc(-c2c(-c3ccc(F)cc3)ncn2CCCN2CCOCC2)n1` was 0.21%.
Still for that read-out and setting: the value for `COc1cc(/C=N/Nc2ncnc3c2cnn3C(C)C)ccc1O` was 0.51%.

Another assay has the same target. As to conditions: at 1 µM.
As for `CS(=O)(=O)Nc1cccc(-c2ccc3c(NC(=O)C4CC4)n[nH]c3c2)c1`, the inhibition was -2.06%.
As to `Cc1ccc2c(c1)/C(=N/Nc1ccc(S(N)(=O)=O)cc1)C(=O)N2`, the inhibition was -0.62%.
Regarding `O=C1Nc2ccccc2/C1=C/Nc1ccc2[nH]c(=O)[nH]c2c1`, the inhibition came out at 4.86%.
Still for that read-out and setting: the value for `C[C@@H](Oc1cc(-n2cnc3ccc(OC[C@@H](O)CO)cc32)sc1C(N)=O)c1ccccc1Cl` was 2.04%; that for `Cc1cc(-c2ccccn2)cc(C)c1/C=C/c1cncc(-c2nn[nH]n2)c1` was 2.33%; that for `NS(=O)(=O)c1ccc(Nc2cc(-c3cccc(O)c3)n[nH]2)cc1` was 2.01%.
On to `Cc1ccc(C(=O)NC2CC2)cc1-c1ccc2[nH]ncc2c1`, for which the inhibition worked out at 2.48%.
With `COC(=O)Nc1nc2cc(Oc3ccc(NC(=O)Nc4cccc(Br)c4)cc3)ccc2[nH]1`, the inhibition came out at 0.1%.
Still for that read-out and setting: next, `COc1ccc(-c2nn3ncccc3c2-c2ccnc(Nc3cccc(C(F)(F)F)c3)n2)cc1`: 0.85%; `[O-][S+]1CCN(Cc2ccc(-c3ccc4ncnc(Nc5ccc(OCc6ccccc6)c(Cl)c5)c4c3)o2)CC1`: -0.42%.
With `CS(=O)(=O)CCNCc1nc(-c2ccc3ncnc(Nc4ccc(OCc5cccc(C(F)(F)F)c5)cc4)c3c2)cs1`, the inhibition came out at 3.3%.
On the same count and under the same terms, the value for `CN(C)c1cc2c(Nc3ccc4c(cnn4Cc4ccccc4)c3)ncnc2cn1` was 1.68%; that for `Oc1cccc(-c2nc(-c3ccccc3)[nH]c2-c2ccncc2)c1` was 2.85%; that for `Cc1ccc(O)cc1Nc1ccnc2ccc(S(C)(=O)=O)cc12` was 54.8%.
The same measure, in the same setting: the value for `CCS(=O)(=O)c1ccc(OC)c(Nc2nccc(N(C)c3ccc4c(C)n[nH]c4c3)n2)c1` was 22.8%; that for `NS(=O)(=O)c1cccc(-c2cc3ccncc3cc2OCc2ccccc2)c1` was 1.65%.
On the same count and under the same terms, the value for `COc1cc2ncnc(Nc3ccc4c(cnn4Cc4ccccc4)c3)c2cc1OC` was 4.91%.
Take `COc1cc(Nc2nccc(-c3cnn4ncccc34)n2)cc(OC)c1`: the inhibition was 35.6%.
Same read-out and setting: the value for `ON=C1CCc2cc(-c3nc(C4CCNCC4)[nH]c3-c3ccncc3)ccc21` was -2.5%; that for `COc1cc2ncnc(Nc3ccc(C)c(O)c3)c2cc1OC` was 5.7%.
Same read-out and setting: next, `O=S(=O)(CCOCc1ccc(-c2ccc3ncnc(Nc4ccc(OCc5cccc(F)c5)c(Cl)c4)c3c2)o1)c1ccccc1`: -0.95%; `FC(F)(F)c1ccc(-c2nn3ncccc3c2-c2ccnc(Nc3ccc4c(c3)OCCO4)n2)cc1`: 8.14%; `O=C(Nc1ccc(Oc2ccc3[nH]c(NC(=O)c4ccco4)nc3c2)cc1)Nc1cc(C(F)(F)F)ccc1F`: 0.5%.
The same measure, in the same setting: next, `NC(=O)c1sc(-n2cnc3ccccc32)cc1OCc1ccccc1Br`: 1.87%; `CCCN1CCCC(c2ccc(Nc3nc(Nc4cc(F)ccc4C(N)=O)c4cc[nH]c4n3)c(OC)c2)C1` (stereo not given): 41.1%; `COc1ccc2ncnc(Nc3ccc(OCc4ccccc4)cc3)c2c1`: 1.66%.
With `CCn1c(-c2nonc2N)nc2c(C#CC(C)(C)O)nc(OCCNC)cc21`, the inhibition stood at 1.43%.
Turning to `NS(=O)(=O)c1ccc(-c2cc3ccncc3cc2OCc2ccccc2)cc1`, the inhibition worked out at 2.21%.
Consider `COC(=O)c1ccc2c(c1)C(=Cc1cc(Br)c(O)c(Br)c1)C(=O)N2`, for which the inhibition was 8.96%.
Turning to `Nc1nccc(C#Cc2cncnc2Nc2ccc(OCc3cccc(F)c3)c(Cl)c2)n1`, the inhibition worked out at 3.21%.
The same measure, in the same setting: next, `Cc1ccc2c(-c3ccnc(Nc4ccc5c(c4)OCCO5)n3)c(-c3ccc(C(F)(F)F)cc3)nn2n1`: 0.6%.
On the same count and under the same terms, the value for `Nc1nccc(-c2c(-c3ccc(F)cc3)ncn2CCCN2CCOCC2)n1` was 1.33%; that for `COc1cc(/C=N/Nc2ncnc3c2cnn3C(C)C)ccc1O` was 5.5%.

The values are drawn from ChEMBL document CHEMBL1961873, “Compounds: GSK PKIS; Assays: Nanosyn kinase panel” (2012).
